Source: the supplement of paper PMC6555819

How the values were obtained:
Assay in all cases: PBM binding z-score (relative to random genomic background probes); higher = stronger binding; sequences stand for … in GC…GCGATTGACAGCGTAGAATGAAGG
[1] = test system: RARb homodimer (NR concentration 270 nM)
How it was run: (§1)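 Ligand-free nuclear receptor dimers were applied to custom Agilent 4×180K protein-binding microarrays whose double-stranded probes carried direct-repeat seeds, single-nucleotide variants, half-site ablations and random human genomic background sequences in 34-nt variable regions. Incubation lasted 1 h. Binding z-scores were computed against the random background probes from regression-normalized fluorescence.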

[2] = test system: RARg:RXRa (NR concentration 270 nM, RXRa partner concentration 90 nM)
How it was run: as §1

[3] = test system: RARg homodimer (NR concentration 270 nM)
How it was run: as §1

[4] = test system: RXRa DBDmut IVT, anti-RXR (DBD mutation: RXRa K156A/R161A, NR concentration 90 nM)
How it was run: as §1

[5] = test system: RXRa homodimer (NR concentration 180 nM)
How it was run: as §1

[6] = test system: THRa:RXRa (NR concentration 90 nM, RXRa partner concentration 90 nM)
How it was run: as §1

[7] = test system: THRa homodimer (NR concentration 90 nM)
How it was run: as §1

[8] = test system: VDR:RXRa (NR concentration 270 nM, RXRa partner concentration 90 nM)
How it was run: as §1

[9] = test system: VDR homodimer (NR concentration 270 nM)
How it was run: as §1

| Sequence | PBM binding z-score [1] | PBM binding z-score [2] | PBM binding z-score [3] | PBM binding z-score [4] | PBM binding z-score [5] | PBM binding z-score [6] | PBM binding z-score [7] | PBM binding z-score [8] | PBM binding z-score [9] |
| --- | --- | --- | --- | --- | --- | --- | --- | --- | --- |
| CCTACTGGGCCAAACGTCATTGATTCCAATGCTC | -0.184 | -0.00983 | -0.146 | 0.278 | 0.000676 | -0.343 | -0.264 | -0.204 | -0.254 |
| TTACCAAGGTGAGGGTCGTTGATCCCTCTGTAGA | 0.945 | 0.785 | 0.443 | -0.138 | 1.37 | 1.8 | 0.423 | 0.884 | 0.171 |
| TGTCGGAGGACACGAAAGGTCAGAGCTCGACATC | 4.55 | 4.97 | 5.76 | -0.334 | 4.22 | 3.78 | 1.3 | 3.34 | 1.38 |
| GCATATAGGTAATACAACGTGAAAGTCCGATTGT | -0.603 | 0.114 | 0.451 | 0.181 | 0.119 | -0.366 | -0.557 | -0.316 | -0.205 |
| GCTATTAGTTGAAAGGGCAACCGCATGATTCTCG | 1.73 | 1.4 | 1.04 | 0.935 | 1.29 | 0.332 | -0.105 | 0.504 | 0.195 |
| ACTATTAGTTGACATAGGGCAACCGATACGACGC | 1.24 | 0.928 | 1.29 | 0.826 | 0.903 | 1.25 | 0.125 | 0.569 | 0.399 |
| TCATGTAGGTAATACAGGTGAAAGTCGGCATCTA | 0.12 | 0.0242 | -0.0708 | 0.736 | 0.579 | 0.531 | -0.119 | 0.207 | -0.0287 |
| ATCGAAAGGTCGAAGGGGAGTATACCCACCCGAA | 2.2 | 3.86 | 3.58 | 0.681 | 4.21 | 1.73 | -0.345 | 2.67 | 0.649 |
| TGAATGAGGTTATAAGATCAGGAAACGTTGCAAA | 0.0307 | 1.61 | 0.861 | 0.926 | 2.21 | 1.77 | -0.0709 | 1.01 | 0.225 |
| CGAACGAGGGCATGAGTTGATAGAAAATGCCGAT | 0.815 | 1.29 | 1.56 | 2.47 | 0.995 | 1.28 | -0.093 | 1.29 | 1.74 |
| AATACAGGGTCATCGTAGTCCAGAGTACGCACAG | 3.56 | 5.76 | 4.86 | 3.42 | 6.39 | 4.18 | 1.83 | 5.65 | 4.22 |
| TAGCCTAGTTCATGGGCCAGTATACCACGCGAAC | 1.05 | 0.816 | 0.746 | 1.37 | 0.734 | 0.187 | 0.00574 | 0.685 | 1.42 |
| GCGACTGGGGCAAAGCAGCTTACCATAAGGTTGG | -0.0781 | -0.172 | 0.112 | -0.131 | -0.267 | -0.139 | -0.756 | -0.87 | -0.658 |
| TTACCAATGTGAAAGGTCGTTGATGCACGCCTTG | 1.76 | 1.76 | 0.967 | 0.906 | 3.08 | 1.44 | 0.0994 | 2.08 | 1.66 |
| TAGCCTAGGTCAGACCGGGCCAGTATACGCTATA | 2.24 | 2.62 | 3.34 | -0.68 | 1.38 | 3.99 | -0.0936 | 0.854 | -0.324 |
| AGAACGAGGGCAATGAGTTGATAGCGCGGGTGGC | 0.949 | 0.964 | 1.44 | 2.34 | 0.602 | 0.756 | -0.205 | 5.04 | 3.3 |
| CCTTACGGGTCACTGACAAGTTATAGCATTTGGA | 2.62 | 4.86 | 4.71 | 1.85 | 5.12 | 2.29 | 0.165 | 3.07 | 0.93 |
| ATCTCGAGGTAAGACTCAGTTCAGTGAAGAACGC | 0.343 | 0.254 | 0.121 | 0.0712 | -0.00615 | 1.24 | 0.382 | 0.704 | 1.13 |
| CCTAGCAGGCCAGTCTGGGTCACTCAAGGCTTGA | 2.01 | 1.09 | 1.2 | -0.216 | 1.05 | 3.14 | 0.462 | 0.512 | -0.0969 |
| ATCTATAGGTAAAAGTTCAGTGAATCCCGAGGAT | 2.32 | 1.92 | 2.03 | 0.768 | 1.99 | 0.789 | -0.138 | 1.28 | 1.46 |
| ACGAGCAGGCCAAGGGTCACTCAAGATTAGTCCG | 3.96 | 4.21 | 4 | 0.0917 | 4.07 | 2.69 | 0.262 | 2.72 | 0.916 |
| CCTTACGGGTCACTGACAGGTTATTGCATTTGGA | 3.24 | 5.55 | 4.57 | 1.94 | 5.07 | 2.92 | 0.504 | 3.93 | 1.45 |
| GCTAGTTGGTCAGTACAAGGTCACACACCGGTCG | 4.39 | 4.09 | 3.66 | 0.602 | 3.47 | 4.02 | 4 | 3.24 | 2.53 |
| CCTCGGAGGACAGAAGGTCGGAGCTGTCCGCTTT | 1.03 | 0.91 | 0.81 | -0.0663 | -0.268 | 0.396 | -0.577 | -0.398 | -0.651 |
| CCGACTGGGGCATAAGGTGACCATAAGCCAGCCC | 1.26 | 0.678 | 0.621 | -1.25 | 0.516 | 1.7 | 0.792 | -0.42 | -0.621 |
| ATACCAAGGTGATCGTAAGGTCGTTGATACTAAC | 2.01 | 2.35 | 0.817 | 0.559 | 1.68 | 3.44 | 3.08 | 2.74 | 2.23 |

| Sequence | PBM binding z-score [1] | PBM binding z-score [2] | PBM binding z-score [3] | PBM binding z-score [4] | PBM binding z-score [5] | PBM binding z-score [6] | PBM binding z-score [7] | PBM binding z-score [8] | PBM binding z-score [9] |
| --- | --- | --- | --- | --- | --- | --- | --- | --- | --- |
| ATATGTAGGTTACATCCGGGTCAATCAGGCTATG | 3.12 | 3.95 | 2.2 | 0.665 | 3.37 | 3.8 | 2.33 | 3.59 | 1.72 |
| ATATGTAGGTTAGCAGGGGTCATTCAGACTAGGC | 4.08 | 5.19 | 3.61 | 1.99 | 6.36 | 4.61 | 1.78 | 6.33 | 5.34 |
| CCTCGGAGGACCGAAGGTCAGAGCTGTCCGCTTT | 2.65 | 2.03 | 2.2 | -0.585 | 1.54 | 1.62 | -0.389 | 0.565 | 0.161 |
| TAGCCTAGGTCATTGGGCCAGTATGGTACGCATC | 2.8 | 3.75 | 3.81 | 1.46 | 2.73 | 2.81 | 0.583 | 2 | 0.715 |
| TCATACAGGTAATACAGGTGAAAGTCGGCATCTA | 0.84 | 0.731 | 0.586 | 1.65 | 1.23 | 1.18 | 0.583 | 1.24 | 0.391 |
| ATATGTAGGTTAAGGGTCATTTAGGTTGGTTCGC | 4.09 | 4.79 | 3.29 | 2.35 | 6.16 | 3.72 | 1.76 | 5.38 | 3.97 |
| TCATAAAGGTAAAGGTGAAAGTCGAACGATATGA | 1.86 | 2.14 | 2.08 | 1.06 | 2.73 | 1.73 | -0.454 | 0.948 | 0.0173 |
| CCTTACGGGTCACGAGGTTAAAGCACGACGAGCG | 3.99 | 6.28 | 5.56 | 2.06 | 6.97 | 3.82 | 0.843 | 5.59 | 2.06 |
| TCGAGTAGGTTGGTCGGGGCATTCAGCCAACATA | 0.0867 | -0.467 | -0.483 | -0.0758 | -0.429 | 0.33 | 0.0385 | 0.314 | 0.0879 |
| CGTCAGAGTTCAAGGTAACGTAACAGAAAGCAGC | 3.02 | 4.6 | 5.3 | 4.91 | 4.35 | 2.74 | 1.04 | 4.23 | 4.53 |
| TCTATTGGTTGAAGGGCAACCGACGAGTCCGTTT | 1.17 | 0.455 | 0.586 | 1.37 | 0.744 | 0.279 | 0.101 | 0.889 | 1.24 |
| ACTAGCAGGACAAGGGTCACTCAAGATTAGTCCG | 3.75 | 4.12 | 3.61 | 0.928 | 3.68 | 3.04 | 0.529 | 3.05 | 2.01 |
| TCTTGTAGATCTATAGAGGTTAAGAAAGTGCGCT | 1.12 | 0.795 | 0.399 | 0.575 | 1.43 | 1.35 | -0.418 | 1.65 | 0.121 |
| GCAGACTGGTGAAACGCAGGTAACTCAGGGTGGC | -1.13 | -0.789 | -0.946 | -1.05 | -0.735 | 0.213 | -0.648 | -0.985 | -1.15 |
| GCTAGCAGGCCATTTCGGTCACTCAATGACGGGC | 1.03 | 0.276 | 0.793 | 0.0509 | -0.116 | 0.245 | -0.53 | -0.644 | -0.487 |
| ATCTCTAGGTAAAGATCGTTCAGTGAATGCAAAT | 0.111 | 0.0557 | 0.231 | -0.238 | -0.178 | 0.22 | -0.0507 | 0.221 | 0.139 |
| CCTGCTGGGCCAAAGGTCATTGATTCCAATGCTC | 4.53 | 5.82 | 4.91 | 1.48 | 6.37 | 3.2 | 0.638 | 4.43 | 2.24 |
| TCATATAGGCAAAGGTGAAAGTCGAACGATATGA | 1.42 | 1.59 | 1.08 | 0.694 | 2.3 | 1.22 | -0.37 | 0.976 | -0.123 |
| ACAGACAGGTGATGAAGGTAACTCAGGCTATCAT | 0.446 | 0.303 | 0.521 | -0.295 | 0.205 | 0.774 | 0.267 | 0.0426 | -0.205 |
| CGAACTCGGTCATTGACAGGACAGTGAATAGTAA | 1.42 | 2.12 | 2.49 | 0.678 | 0.736 | 0.661 | -0.331 | 0.452 | 0.676 |
| ATCTGTAGGTAACAAGTTCAGTGAAAGAGAGGAC | 2.16 | 1.44 | 1.42 | 0.851 | 0.902 | 1.26 | 0.755 | 2 | 2.46 |
| ATACCAAGGAGATCGTGAGGTCGTTGATACTAAC | 0.696 | 0.264 | 0.458 | 0.394 | 0.833 | 2.37 | 1.63 | 1.44 | 3.26 |
| CCTGCTAGGTGAATGGTCAGCTAAAGCAGCTCGC | 0.445 | 0.0358 | 0.301 | -0.37 | -0.237 | 0.283 | -0.317 | -0.699 | -0.841 |
| GCGACTAGGGCATCAGCAGGTTACCATAACTTAA | 0.836 | 1.12 | 0.817 | 0.0692 | 0.47 | 0.885 | 0.0227 | -0.295 | -0.299 |
| ATCTCTAGGTAAAGTTAGTTCAGTGAATGCAAAT | 0.802 | 0.673 | 0.531 | 0.563 | 0.331 | 1.94 | 0.737 | 1.42 | 1.35 |
